# Screening data from PubChem.
# An excerpt weighted towards active compounds, which were near 13% of everything screened.
# Shiga inhibitor: A qHTS for Small Molecule Inhibitors of Shiga Toxin; Vero cells, Shiga toxin protein synthesis inhibition reporter; inhibition, % at 38.7 µM; 290,000 tested, 9.2% active; AID 2315, 2010; in the data active = inhibition mostly above about 28%, no sharp cut-off; inactive = mostly below about 43%; note: 0% is about no effect
# Cycloheximide cs: Cycloheximide Counterscreen for Small Molecule Inhibitors of Shiga Toxin. max response, %. 300,000 tested, 12% active. cell reporter, cycloheximide protein synthesis inhibition counterscreen; in the data active = max response mostly above about 13%, no sharp cut-off; inactive = mostly below about 14%; note: read at 38.3 µM for the half of the compounds with a filed dose; 0% is about no effect
# LASV entry inh: qHTS for Inhibitors of binding or entry into cells for Lassa Virus; Potency, µM (series often up to 37.9 µM), for the others: at the top dose activity change, negative = inhibition, hits mostly inhibitors; 300,000 tested, 1.2% active; Lassa virus pseudotype entry inhibition, cell reporter; AID 540256, 2011; calls by dose curve; tested in HEK293 cells; note: potency is the fitted concentration of half-maximal effect; % is set by controls: 0 for no effect and ±100 for the full control effect; nearly all actives have a fitted effect of over 50% in size
# HCV inh: qHTS Assay for Inhibitors of Hepatitis C Virus (HCV) | Huh7.5.1 HCVcc-Cre infection, luciferase reporter, 44 h | Potency, µM (top dose mostly 41.8 µM), for the others: at the top dose activity change, negative = inhibition, usual class: inhibitors | 340,000 tested, 3.4% active; active = well fitted inhibition curve with a large enough effect; inconclusive = small, poorly fitted or top-dose-only effect, or another doubt; inactive = no such curve, though single readings can be large or run the other way; note: potency is the fitted concentration of half-maximal effect; % is set by controls: 0 for no effect and ±100 for the full control effect
#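 Cells seeded at 1,000/well and cultured 4 h, then compounds added followed by HCVcc-Cre virus (~0.5 moi). After 44 h further culture, luciferase substrate was added, plates held 15 min at room temperature, and luminescence read for 15 sec.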
# MARV entry inh: qHTS for inhibitors of binding or entry into cells for Marburg Virus | 300,000 tested, 1.8% active | Marburg virus pseudotyped entry inhibition, cell reporter | Potency, µM (titrated, usually from 37.8 µM), for the others: top-dose activity change, negative = inhibition, hits mostly inhibitors; calls by dose curve; tested in HEK293 cells; note: potency is the fitted concentration of half-maximal effect; % is set by controls: 0 for no effect and ±100 for the full control effect
# FMDV inh: High Throughput Screening for Foot and Mouth Disease Virus Antivirals | 410,000 tested, 1.2% active | Potency, µM (top dose mostly 57.9 µM), for inactives: at the highest dose activity change, negative = inhibition, usual class: inhibitors | FMDV antiviral cell-based qHTS | AID 1159524, 2015; calls by dose curve; tested in HEK293T cells; note: read-out not given here; potency is the fitted concentration of half-maximal effect; % is set by controls: 0 for no effect and ±100 for the full control effect; nearly all actives have a fitted effect of over 45% in size
# Numbers without * were called inactive; ? = inconclusive; · = not tested or not shown; ! = not active in a repeat; [ ] = dose if it differs, or a comment.
SMILES,Shiga inhibitor,Cycloheximide cs,LASV entry inh,HCV inh,MARV entry inh,FMDV inh
COc1cc(/C=N/NC(=O)CN(Cc2ccco2)S(=O)(=O)c2ccccc2)ccc1O,-3.7,17.7*,-11.5%,-10.8%,7.2%,0.0%
O=[N+]([O-])c1cccc(NC(=S)N2CCc3ccccc32)c1,58.4*,31.8*,·,?,·,-15.0%
COc1cccc2oc3ccc(C#CC4(N)CCCCC4)cc3c(=O)c12,24.3*,20.9*,·,?,·,-7.7%
CSc1ccccc1NC(=O)c1csc(C)c1,35.9*,30.7*,·,-12.3%,·,25.1%
CC1CCN(C(=O)CN(c2ccc3c(c2)OCCO3)S(=O)(=O)c2ccccc2)CC1,53.8*,35.7*,12.7%,2.3%,?,102.9%
CCOc1ccc2nc(N3CCC(C(=O)N4CCC5(CC4)OCCO5)CC3)sc2c1,119.2,40.9*,-1.9%,?,?,22.3%
CCC(CC)c1nnc(NC(=O)c2cc([N+](=O)[O-])ccc2N2CCCCC2)s1,-3.6,-2.0,?,7.08µM*,?,18.6%
Cc1cc(OCCSc2nnc(-c3cccs3)n2C)ccc1Cl,21.2,8.5,-7.4%,?,?,-10.0%
O=C(Nc1ccc(OC(F)(F)F)cc1)c1cnc2n(c1=O)CCS2,20.9,16.0*,·,2.5%,·,-4.2%
Cc1cccc2cc(COC(=O)c3cccs3)c(=O)[nH]c12,-1.9,-2.9,-16.1%,-3.7%,1.4%,0.2%
COc1ccc(C2CC(c3ccc(Cl)cc3)=NN2c2ccc(S(N)(=O)=O)cc2)cc1 (stereo not given),·,·,·,?,·,0.0%
O=c1c2ccccc2cnn1CCOc1cccc(Br)c1,120.0*,51.4*,?,?,?,47.8%
O/N=C1/CC/C(=N\O)c2nn(-c3ccccc3)nc21,36.0,31.3*,19.2%,14.4%,16.6%,13.1%
O=C(Nc1ccc2c(c1)OCO2)c1cnc2n(c1=O)CCS2,49.3*,29.3*,-1.6%,9.9%,18.6%,38.5%
COc1ccc(-c2nc(-c3ccccc3)c(-c3cc([N+](=O)[O-])ccc3C)[nH]2)cc1OC,19.6,-2.6,?,15.8µM*,?,0.0%
CN(C)c1cccc(C(=O)NCc2ccccc2)c1,59.5,33.6,23.3%,19.4%,?,51.0%
O=C(NCCc1ccncc1)Nc1cccc(Cl)c1,-15.4,-2.4,-0.6%,2.4%,2.8%,-1.0%
N#C/C(=C/c1ccc([N+](=O)[O-])cc1)C(N)=O,-9.0,-2.8,-8.7%,12.9%,-2.1%,-15.4%
C=CCn1c(CCNC(=O)c2cccs2)nnc1SCC(=O)Nc1cccc(C(C)=O)c1,13.1,-0.4,-18.4%,-8.9%,5.9%,?
CN(C)CCNCCCOc1ccccc1-c1ccccc1,-4.5,-1.9,·,·,·,·
COc1ccc(NC(=O)c2ccccc2O)c(OC)c1,87.6*,51.2*,5.8%,-20.5%,-29.5%,58.5%
Cc1ccc(C)c(N2CCN(C(=O)CC3Sc4ccccc4NC3=O)CC2)c1 (stereo not given),-36.0,-2.7,?,10µM*,?,?
CN(Cc1ccsc1)C(=O)Cn1cc(Br)ccc1=O,77.6*,28.9*,-15.7%[46.1 µM],16.6%,13.7%[46.1 µM],15.7%
CS(=O)(=O)N1CCN(c2ccccc2NC(=O)c2ccc(-c3ccc(Br)cc3)o2)CC1,-7.2,1.5,-22.1%,6.31µM*,-16.9%,-4.0%
CC(=O)C1C(c2ccc(C)cc2)c2c(n[nH]c2C)CC1(C)O (stereo not given),-10.6,-6.9,-0.7%,9.2%,-2.5%,-3.3%
SMILES,Shiga inhibitor,Cycloheximide cs,LASV entry inh,HCV inh,MARV entry inh,FMDV inh
O=C(Nc1ccccc1N1CCOCC1)c1cccnc1,32.0,-1.4,-15.5%[46.1 µM],5.0%,15.4%[46.1 µM],6.6%
Cc1ccc(S(=O)(=O)Nc2cccc3ncccc23)cc1,-4.0,-1.6,·,-5.7%,·,-11.5%
Cc1ccc(N(CC(=O)NCc2ccco2)S(=O)(=O)c2ccccc2)cc1,30.2,27.0*,-2.7%,-6.2%,-13.7%,23.5%
CCCC(=O)Nc1cccc(-c2nc3ncccc3o2)c1,·,·,-9.2%[46.1 µM],·,·,6.6%
O=C(N/N=C/c1ccccc1O)c1cccc2ccccc12,21.2,13.2*,·,?,·,34.0%
COc1ccccc1N1CCN(CC(=O)c2ccc3ccn(C(C)=O)c3c2)CC1,-3.3,-1.9,·,-8.8%,-3.1%,-11.8%
Cc1nc(NC(=O)c2ccccc2)sc1C1(C)CC(c2ccccc2F)=NO1 (stereo not given),59.7*,42.5*,·,?,·,41.1%
COc1ccc(/C=N/NC(=O)CN(C)C(=O)OCc2ccccc2)cc1OC,15.6,-4.4,?,3.1%,-1.0%[46.1 µM],-29.6%
N#Cc1ccccc1OCC(=O)N1CCc2ccccc2C1,18.7,6.8,-0.9%,-26.3%,14.5%[46.1 µM],13.7%
CCOC(=O)c1c(C)[nH]c(C(=O)OCc2ccc(F)cc2)c1C,71.8*,49.8*,?,?,?,19.5%
O=C(COc1ccccc1Cl)Nc1nc2c(s1)CCCC2,·,·,?,·,?,38.9%
CCOc1ccc(S(=O)(=O)N2CCCCC2)c(C)c1C,-3.3,4.8,·,-17.0%,·,-10.6%
O=C(Cc1ccccc1)NCC(=O)OCC(=O)c1ccc(Cl)cc1,-27.2,-3.1,·,7.2%,·,-10.7%
COc1ccc(C)cc1NC(=O)CSCc1ccccc1C,·,3.4,-2.5%,?,?,-26.8%
CN1CCN(C(=O)CNc2ccc(C(F)(F)F)cc2[N+](=O)[O-])CC1,-3.5,-2.3,·,?,0.9%[46.1 µM],-11.1%
COc1cccc(C(=O)O/N=C(\N)c2ccncc2)c1,71.5*,47.0*,39.4%[14.3 µM],·,?,0.0%
NC(=O)c1cc(Cc2ccccc2)sc1NC(=O)c1ccco1,78.4*,47.1*,?,?,?,53.9%
CC(=O)NC(c1cccc(F)c1)c1nc(-c2ccccc2)cs1 (stereo not given),·,·,·,·,·,-10.7%
O=C(Nc1ccc2c(c1)OCO2)c1ccc(Br)s1,44.8*,35.1*,?,?,?,3.6%
CN1CCN(CCCCOc2ccccc2C=O)CC1,-21.3,6.8,?,10µM*,?,-13.2%
O=C(Nc1ccccc1Cl)ON=C1c2ccccc2-c2ccccc21,44.5*,23.2*,26.2%,?,?,35.2%
c1ccc2c(c1)[nH]c1ccccc12,·,·,·,12.6%,·,-9.7%
Cc1ccc(-n2ncc3c(N4CCN(C)CC4)ncnc32)cc1C,·,·,15.9%[46.1 µM],·,·,-37.4%
COc1ccc(NC(=O)CSc2cn[nH]n2)cc1OC,-17.0,-2.9,21.6%,-0.7%,5.9%[46.1 µM],-19.0%
Cc1cc(C(=O)COc2ccccc2[N+](=O)[O-])c(C)n1C1CC1,64.9*,27.5*,12.4%[46.1 µM],0.1%,21.0%[46.1 µM],42.9%
COc1ccc2cnn(Cc3ccccc3)c(=O)c2c1OC,-15.5,4.5,16.5%,4.1%,1.1%,-0.3%
